Test results: PubChem BioAssay AID588458 (Sanford-Burnham Center for Chemical Genomics, 2011)
Screen size: about 360,000 compounds; about 3,000 (0.83%) were called active. No stated cut-off is given here; in the data, active means inhibition above about 50%; inactive means the rest. Shown is part of a subset that was picked to be rich in actives.

Target: DNA (cytosine-5)-methyltransferase 1 (Homo sapiens) (UniProt P26358)
Experiment: human DNMT1 methyltransferase inhibitors, primary screen, biochemical, molecular beacon, fluorescence, HinP1I cleavage, uHTS (AID 588458)
Details: at 10 µM, hits give high values

Chain of DNA (cytosine-5)-methyltransferase 1 (Homo sapiens) (P26358 504-1616 limits assumed): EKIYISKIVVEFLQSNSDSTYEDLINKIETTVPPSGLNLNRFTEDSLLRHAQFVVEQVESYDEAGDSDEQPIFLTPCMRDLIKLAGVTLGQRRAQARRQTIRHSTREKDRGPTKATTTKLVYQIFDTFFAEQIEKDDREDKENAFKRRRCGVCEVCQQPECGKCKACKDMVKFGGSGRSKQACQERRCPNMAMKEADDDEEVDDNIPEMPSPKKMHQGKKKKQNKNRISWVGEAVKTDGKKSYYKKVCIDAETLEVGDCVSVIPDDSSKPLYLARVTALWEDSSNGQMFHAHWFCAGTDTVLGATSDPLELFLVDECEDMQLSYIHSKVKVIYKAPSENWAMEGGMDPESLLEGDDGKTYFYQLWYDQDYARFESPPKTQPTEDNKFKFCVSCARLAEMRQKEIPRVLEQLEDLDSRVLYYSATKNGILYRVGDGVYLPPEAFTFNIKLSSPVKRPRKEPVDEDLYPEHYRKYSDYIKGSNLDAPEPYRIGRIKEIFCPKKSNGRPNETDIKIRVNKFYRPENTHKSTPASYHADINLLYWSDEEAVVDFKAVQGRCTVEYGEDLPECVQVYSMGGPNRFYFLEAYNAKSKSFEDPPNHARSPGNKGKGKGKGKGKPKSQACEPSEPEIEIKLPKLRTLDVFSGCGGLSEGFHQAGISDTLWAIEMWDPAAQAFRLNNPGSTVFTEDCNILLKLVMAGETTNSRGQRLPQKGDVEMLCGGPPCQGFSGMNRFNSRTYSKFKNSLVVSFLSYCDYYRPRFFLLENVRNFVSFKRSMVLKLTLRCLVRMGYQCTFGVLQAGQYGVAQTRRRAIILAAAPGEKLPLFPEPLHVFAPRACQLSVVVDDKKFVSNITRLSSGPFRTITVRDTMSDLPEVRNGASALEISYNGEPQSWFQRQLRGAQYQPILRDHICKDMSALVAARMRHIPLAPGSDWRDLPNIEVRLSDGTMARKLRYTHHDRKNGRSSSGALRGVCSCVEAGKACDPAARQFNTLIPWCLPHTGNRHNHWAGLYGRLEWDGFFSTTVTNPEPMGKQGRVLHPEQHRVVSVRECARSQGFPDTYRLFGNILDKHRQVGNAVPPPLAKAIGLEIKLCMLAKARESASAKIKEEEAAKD

SMILES | inhibition (reported as % activation of signal)
Cc1cc(=O)oc2cc(OCC(=O)Nc3nnc(C4CC4)s3)ccc12 | -3.06% (inactive)
Cc1cnc(CN(C)C(=O)C2CCC(=O)N(CCc3cccc(F)c3)C2)[nH]1 (centres undefined) | 1.88% (inactive)
CCCCc1ccc(S(=O)(=O)NC(=O)C2(C)CCN2C(=O)c2ccccc2)cc1 (centres undefined) | -0.05% (inactive)
CC(C)C1CC2=C(C(=O)OC(C)(C)O2)C(c2ccc(F)cc2)O1 (centres undefined) | 0.41% (inactive)
O=C1NCC(Nc2ccccc2)C(=O)N1 (centres undefined) | 0.4% (inactive)
c1ccc2cc3[nH]c(CN4CCCCC4)nc3cc2c1 | 83.2% (active)
COc1ccc(Cl)cc1NC(=O)CN(C)C(=O)c1cn(-c2ccccc2)nc1-c1cccs1 | -24.5% (inactive)
Cc1nn(C)cc1N1C(=O)c2cccc3c(N)ccc(c23)C1=O | 65% (active)
CCCNC(=O)c1cnc(-c2ccccc2)nc1-c1ccccc1 | 0.2% (inactive)
Cc1ccc2nc(SC(C)C(=O)NCc3ccco3)[nH]c2c1 (centres undefined) | -2.41% (inactive)
C=CCNC(=O)COC(=O)CNC(=O)c1cc(Cl)cc([N+](=O)[O-])c1 | 6.93% (inactive)
CCNC(=O)C1CCCN(C(=O)c2ccc(OC)cc2OC)CC1 (centres undefined) | -0.58% (inactive)
CC1(Oc2cccc(F)c2)CCN(Cc2ccccc2OC(F)F)C1 (centres undefined) | 8.51% (inactive)
CCOc1ccccc1-n1c(SCC(=O)N2CCCC2)nnc1-c1ccoc1C | 7.56% (inactive)
CC(c1nnc(SCC(=O)Nc2sccc2C#N)n1-c1ccc(Cl)cc1)N(C)C (centres undefined) | -2.07% (inactive)
O=C1CSc2ccc(S(=O)(=O)NCc3ccccc3)cc2N1 | -1.62% (inactive)
CCc1nnc(NC(=O)c2ccco2)s1 | 4.22% (inactive)
O=C(O)c1cc(S(=O)(=O)N2CCCCCC2)c(Cl)cc1Cl | 0.43% (inactive)
Cc1cc(C)c2cc(C#N)c(N3CCNCC3)nc2c1 | 6.52% (inactive)
O=C(COc1ccc([N+](=O)[O-])cc1)Nc1ccc(N2CCCC2)cc1 | 92.5% (active)
O=C(Nc1ccccc1)c1cc2ccccc2[nH]1 | -1.95% (inactive)
C=CC1=C(C(=O)O)N2C(=O)[C@@H](NC(=O)/C(=N/OCC(=O)O)c3csc(N)n3)[C@H]2SC1 | -43.7% (inactive)
O=C(c1ccc(CS(=O)Cc2ccccc2Cl)o1)N1CCN(c2ccccc2)CC1 (centres undefined) | 5.54% (inactive)

SMILES | inhibition (reported as % activation of signal)
COC(=O)/C(=C\Nc1ccccc1)NC(=O)c1ccc(Cl)cc1Cl | -1% (inactive)
CC1CCN(C(=O)CCc2nnc3ccc(NCc4ccco4)nn23)CC1 | -2.17% (inactive)
CCN(CCn1cccn1)Cc1nc(-c2ccc(C(=O)OC)cc2)no1 | -5.27% (inactive)
COC(=O)Nc1nc2ccc(Sc3ccccc3)cc2[nH]1 | 23.1% (inactive)
CC(=O)Nc1ccc(Sc2ccccc2C(=O)N2CCCC2)cn1 | -0.06% (inactive)
CCCCc1nc2cc(C(=O)N3CCCCC3CCO)ccc2o1 (centres undefined) | 0.96% (inactive)
CSc1ccc(CNC(=O)c2ccc(NC(=O)C3=CSCCO3)cc2)cc1 | 62.1% (active)
CCOC(=O)C1CCCN(C(=O)c2ccc(C)c(F)c2)CC1 (centres undefined) | 1.76% (inactive)
O=C(c1ccc(F)cc1)c1cn(Cc2ccc(F)cc2)c2cc3c(cc2c1=O)OCCO3 | -8.26% (inactive)
Cc1ccccc1NC(=O)Cn1c(=O)n(CC2CCCO2)c(=O)c2ccccc21 (centres undefined) | 1.1% (inactive)
CC(C)(C)OC(=O)C[C@@H]1C/C=C\C[C@@H](CC(=O)N[C@@H](CO)Cc2ccccc2)C(=O)N2CCC[C@H]2COC1=O | 1.28% (inactive)
CCc1ccc(NC(=O)CS(=O)CC(=O)N2CCN(c3ccccc3F)CC2)cc1 (centres undefined) | 1.59% (inactive)
Cc1nn(C)cc1CNC(=O)Nc1ccc(Cl)cc1 | -5.06% (inactive)
COc1ccc(/C=C2\SC(=N)N(c3ccc(F)cc3)C2=O)cc1 | 59% (active)
C=CCN1CCN(C(=O)CCCc2ccccc2)CC1 | 0.85% (inactive)
O=C1N[C@@H](Cc2ccccc2)C(=O)N2[C@@H]3N(S(=O)(=O)c4ccc(F)cc4)c4ccccc4[C@]3(Br)C[C@@H]12 | -4.71% (inactive)
O=C(Nc1nc(-c2ccco2)c(-c2ccco2)s1)c1ccco1 | 80.6% (active)
Cn1cc(C2OC(=O)c3ccccc32)c2ccccc21 (centres undefined) | 1.23% (inactive)
O=C(COC(=O)c1ccc(F)cc1F)Nc1ncccn1 | 67.4% (active)
O=C(NCCS(=O)(=O)c1ccc(Br)cc1)c1ccccc1Cl | 2.79% (inactive)
O=c1[nH]c(SCc2cccc(F)c2)nc2ccccc12 | -0.9% (inactive)
CCOc1ccc(C(=O)Nc2cc(Cl)ccc2-n2cncn2)cc1OC | 0.02% (inactive)
CC1(Oc2ccc(Cl)cc2)CCN(Cc2csc3ccccc23)C1 (centres undefined) | 1.6% (inactive)

SMILES | inhibition (reported as % activation of signal)
CCCC(C(=O)NCc1ccco1)N(C(=O)CNS(=O)(=O)c1ccccc1)C1CCCC1 (centres undefined) | 0.13% (inactive)
O=C(CCc1n[nH]c(=O)[nH]c1=O)N/N=C/c1ccc(Br)o1 | 5.93% (inactive)
CN(Cc1nc2ccc(F)cc2[nH]1)Cc1nc(CC2CC2)no1 | 52.1% (active)
COc1cccc(-c2cc3nc(NCc4ccccc4OC)n(C)c(=O)c3s2)c1 | -11.8% (inactive)
CCOC(=O)c1ccn(S(=O)(=O)c2ccc(C)cc2)c1-c1ccccc1 | 0.08% (inactive)
COc1ccc(S(=O)(=O)N2CCC(C(=O)OCC(=O)c3ccccc3)CC2)cc1[N+](=O)[O-] | 6.89% (inactive)
CN(Cc1ccccc1)C(=O)COC(=O)c1ccccc1Nc1ccccc1 | -16.6% (inactive)
COc1ccc(S(=O)(=O)N2CCN(C(C)C(=O)Nc3ccc(C(C)C)cc3)CC2)cc1 (centres undefined) | 2.17% (inactive)
N#Cc1c(N2CCCCC2)nc(N)c2c(N)nc(SCC(=O)O)cc12 | 52.1% (active)
CCOC(=O)c1c(C)[nH]c2c1-c1ccccc1C(=O)C2=O | 93.5% (active)
O=C(NC(Cc1ccccc1)C(=O)O)/C(=C\c1ccccc1)NC(=O)c1ccco1 (centres undefined) | -3.34% (inactive)
c1ccc(CSc2nnc(-c3ccco3)c(-c3ccco3)n2)cc1 | 113% (active)
Cc1noc(C)c1COc1ccccc1C(=O)N(C)CC(=O)Nc1cccc(F)c1 | 1.78% (inactive)
CCCCNC(=O)C1CCCNC1=O (centres undefined) | 2.28% (inactive)
CCN(CC(=O)Nc1ccc(OC)cc1)C(=O)c1ccc(=O)n(Cc2ccccc2)n1 | 4.56% (inactive)
CC(C(=O)Nc1ccc(O)c(C(=O)O)c1)N1C(=O)/C(=C/c2cccs2)SC1=S (centres undefined) | -9.71% (inactive)
C[C@H]([C@@H](O)[C@@H](O)[C@@H](C)C(C)(C)C)[C@H]1CC[C@H]2C3CC[C@H]4C[C@H](OS(=O)(=O)O)[C@@H](OS(=O)(=O)O)C[C@]4(C)[C@H]3CC[C@]12C (some centres undefined) | 46.8% (inactive)
COc1cc(OC)cc(-c2sc3ccc(OC)cc3c2-c2ccc3cc[nH]c3c2)c1 | -17.8% (inactive)
CCCn1c(C)cc(/C=C(\C#N)C(=O)OCC(=O)Nc2cc(OC)c(OC)c(OC)c2)c1C | -3.49% (inactive)
C=CCCC(=O)Nc1nc(C)c(-c2csc(Nc3ccc(Cl)cc3)n2)s1 | -14.7% (inactive)
CC(C)(C)n1nnc(CCc2nnn(C(C)(C)C)n2)n1 | 0.1% (inactive)
COc1ccc(NCc2nnc(SCc3ccccc3)n2-c2ccc(OC)cc2)cc1 | -3.05% (inactive)
c1ccc2cc3c(NCCN4CCOCC4)ccnc3cc2c1 | 54.4% (active)

SMILES | inhibition (reported as % activation of signal)
COc1cc(C2C3=C(CCCC3=O)OC3=C2C(=O)CCC3)ccc1OCC(=O)Nc1ccccc1 | -1.83% (inactive)
O=C(COc1cccc2c1CCNC2=O)NC1CCCCC1 | 0.71% (inactive)
COc1cc(C2C(N3C(=O)c4ccccc4C3=O)C(=O)N2c2ccc(C)c(C)c2)cc(OC)c1OC (centres undefined) | -2.9% (inactive)
CCCCNc1c(-c2cccc(Sc3ccc(OC)cc3)c2)nc2ccccn12 | -24.9% (inactive)
CCC(C)(C)NC(=O)CN(C(=O)CCC(=O)Nc1cc(C)ccn1)c1ccc2c(c1)OCCO2 | -0.26% (inactive)
O=C(COC(=O)C1CCCCC1)Nc1ccc([N+](=O)[O-])cc1 | -1.74% (inactive)
O=C(c1ccc(Cl)cc1)n1cnc2ccccc21 | 8.27% (inactive)
O=C(CCN1C(=O)C2C3C=CC(C3)C2C1=O)Nc1ccccc1F (centres undefined) | 75.5% (active)
CCc1c(C)nc2c(-c3ccccc3)c(C)nn2c1Nc1ccc(NC(C)=O)cc1 | -6.65% (inactive)
O=C(COC(=O)c1ccncc1)c1ccccc1 | -0.53% (inactive)
O=c1[nH]c(/C=C\c2cccc(C(F)(F)F)c2)nc(O)c1[N+](=O)[O-] | 4.66% (inactive)
CCOC(=O)c1sc(=NC(=O)/C=C/c2cccs2)n(C)c1C | 10.1% (inactive)
O=C(COC(=O)c1cccc(Br)c1)Nc1cccc2c1C(=O)c1ccccc1C2=O | 51% (active)
CN(C(=O)COC(=O)c1cc(-c2ccco2)nc2ccccc12)C1CCS(=O)(=O)C1 (centres undefined) | 92.3% (active)
O=C(c1cccs1)N1CCC(c2nc3ccccc3s2)CC1 | 73.8% (active)
CCCCC(=O)N(c1ccc(OC)cc1)C1C=CS(=O)(=O)C1 (centres undefined) | -1.75% (inactive)
COc1ccc(Cc2nnc(NC(=O)Cc3cccs3)s2)cc1 | 113% (active)
CC1(C(=O)NS(=O)(=O)c2ccccc2)CCN1C(=O)C/C=C/c1ccccc1 (centres undefined) | 84.5% (active)
CC(C)C(NC(=O)c1c(F)cccc1F)C(=O)NCc1ccncc1 (centres undefined) | 1.21% (inactive)
CCN(CC)S(=O)(=O)c1ccc(N2CC(C(=O)NCc3cccnc3)CC2=O)cc1 (centres undefined) | 2.78% (inactive)
